# Data from paper PMC11006913.
# Numbering of substitutions follows the chain as printed.
# Assays:
# Experiment in all cases: PBM; 200 nM protein, PBS
# Conditions in all cases: dsDNA, one strand shown
# SHOX = SHOX (Homo sapiens, UniProt O15266 103-189)
# NKX2-4 = target: T1, NKX2-4 (Homo sapiens, UniProt Q9H2Z4 175-261, P217L)
# T1 sequence: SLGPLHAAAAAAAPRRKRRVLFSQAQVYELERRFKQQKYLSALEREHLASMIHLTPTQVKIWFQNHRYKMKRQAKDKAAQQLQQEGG
# CRX [1] = target: CRX (Homo sapiens, UniProt O43186 26-111)
# CRX [2] = target: CRX (Homo sapiens, UniProt O43186 26-111, E42D)
# CRX (Homo sapiens, UniProt O43186 26-111, E42D), sequence (O43186 26-111 E42D): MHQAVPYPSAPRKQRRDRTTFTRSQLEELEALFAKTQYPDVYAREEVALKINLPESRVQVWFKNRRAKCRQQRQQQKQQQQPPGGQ
# CRX [3] = target: CRX (Homo sapiens, UniProt O43186 26-111, R41L)
# CRX (Homo sapiens, UniProt O43186 26-111, R41L), sequence (O43186 26-111 R41L): as the sequence (O43186 26-111 E42D) above, with R16L, D17E counted along it
# NKX3-2 [4] = target: NKX3-2 (Homo sapiens, UniProt P78367 192-278, P234S)
# NKX3-2 (Homo sapiens, UniProt P78367 192-278, P234S), sequence (P78367 192-278 P234S): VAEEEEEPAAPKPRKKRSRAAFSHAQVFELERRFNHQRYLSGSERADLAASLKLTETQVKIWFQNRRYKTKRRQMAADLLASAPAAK
# NKX3-2 [5] = target: NKX3-2 (Homo sapiens, UniProt P78367 192-278)
# NKX3-2 (Homo sapiens, UniProt P78367 192-278), sequence (P78367 192-278): as the sequence (P78367 192-278 P234S) above, with S43P counted along it
# HOXC10 = HOXC10 (Homo sapiens, UniProt Q9NYD6 254-340, K271E)
# HOXC10, sequence (Q9NYD6 254-340 K271E): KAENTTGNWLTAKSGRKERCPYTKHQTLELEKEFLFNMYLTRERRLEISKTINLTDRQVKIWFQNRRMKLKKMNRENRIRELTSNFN
# SIX6 [6] = target: T2, SIX6 (Homo sapiens, UniProt O95475 114-200, L167I)
# T2 sequence: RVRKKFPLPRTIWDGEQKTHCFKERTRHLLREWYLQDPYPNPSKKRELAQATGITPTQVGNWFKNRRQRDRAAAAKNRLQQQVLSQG
# SIX6 [7] = target: T3, SIX6 (Homo sapiens, UniProt O95475 114-200, T165P)
# T3 sequence: T2 sequence with T52P, I54L
# SIX6 [8] = target: T4, SIX6 (Homo sapiens, UniProt O95475 114-200, L167M)
# T4 sequence: T2 sequence with I54M
# SIX6 [9] = target: T5, SIX6 (Homo sapiens, UniProt O95475 114-200, T165G)
# T5 sequence: T2 sequence with T52G, I54L
# SIX6 [10] = target: T6, SIX6 (Homo sapiens, UniProt O95475 114-200, T139Q)
# T6 sequence: T2 sequence with T26Q, I54L
# SIX6 [11] = target: T7, SIX6 (Homo sapiens, UniProt O95475 114-200, L167V)
# T7 sequence: T2 sequence with I54V
# SIX6 [12] = target: T8, SIX6 (Homo sapiens, UniProt O95475 114-200, T165I)
# T8 sequence: T2 sequence with T52I, I54L
# HOXB9 [13] = target: HOXB9 (Homo sapiens, UniProt P17482 171-250, T197M)
# HOXB9 (Homo sapiens, UniProt P17482 171-250, T197M), sequence (P17482 171-250 T197M): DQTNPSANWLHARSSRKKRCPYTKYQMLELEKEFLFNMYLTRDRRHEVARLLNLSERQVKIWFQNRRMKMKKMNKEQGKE
# HOXB9 [14] = target: HOXB9 (Homo sapiens, UniProt P17482 171-250)
# HOXB9 (Homo sapiens, UniProt P17482 171-250), sequence (P17482 171-250): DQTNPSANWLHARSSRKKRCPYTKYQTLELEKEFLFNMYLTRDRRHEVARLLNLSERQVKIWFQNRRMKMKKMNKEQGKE
# HOXB9 [15] = target: HOXB9 (Homo sapiens, UniProt P17482 171-250, R186Q)
# HOXB9 (Homo sapiens, UniProt P17482 171-250, R186Q), sequence (P17482 171-250 R186Q): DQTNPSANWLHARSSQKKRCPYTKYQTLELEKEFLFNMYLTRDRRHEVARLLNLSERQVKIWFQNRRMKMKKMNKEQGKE
# SHOX, sequence (O15266 103-189): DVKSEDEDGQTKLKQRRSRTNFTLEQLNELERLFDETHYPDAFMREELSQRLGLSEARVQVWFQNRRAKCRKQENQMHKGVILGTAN
# CRX (Homo sapiens, UniProt O43186 26-111), sequence (O43186 26-111): as the sequence (O43186 26-111 E42D) above, with D17E counted along it
sequence,measurement,setting,value
CCGAGCGG,binding signal,SHOX,"6.99 upbm affinity estimate (log intensity, higher = more binding, comparable within an allelic series)"
AATTAAGC,binding signal,SHOX,"11.9 upbm affinity estimate (log intensity, higher = more binding, comparable within an allelic series)"
AATTAGCG,binding signal,SHOX,"12 upbm affinity estimate (log intensity, higher = more binding, comparable within an allelic series)"
GGAAGACC,binding signal,SHOX,"7.12 upbm affinity estimate (log intensity, higher = more binding, comparable within an allelic series)"
AATTAAGT,binding signal,SHOX,"11.8 upbm affinity estimate (log intensity, higher = more binding, comparable within an allelic series)"
GAGCTGGC,binding signal,NKX2-4,"9.65 upbm affinity estimate (log intensity, higher = more binding, comparable within an allelic series)"
AGGCCCGC,binding signal,CRX [1],"8.17 upbm affinity estimate (log intensity, higher = more binding, comparable within an allelic series)"
same,binding signal,CRX [2],"8.1 upbm affinity estimate (log intensity, higher = more binding, comparable within an allelic series)"
same,binding signal,CRX [3],"8.27 upbm affinity estimate (log intensity, higher = more binding, comparable within an allelic series)"
CCGTAGGC,binding signal,NKX3-2 [4],"10.5 upbm affinity estimate (log intensity, higher = more binding, comparable within an allelic series)"
same,binding signal,NKX3-2 [5],"10.4 upbm affinity estimate (log intensity, higher = more binding, comparable within an allelic series)"
CCAGCGCA,binding signal,HOXC10,"10 upbm affinity estimate (log intensity, higher = more binding, comparable within an allelic series)"
CGCGTAGC,binding signal,SIX6 [6],"9.05 upbm affinity estimate (log intensity, higher = more binding, comparable within an allelic series)"
same,binding signal,SIX6 [7],"9.03 upbm affinity estimate (log intensity, higher = more binding, comparable within an allelic series)"
same,binding signal,SIX6 [8],"8.94 upbm affinity estimate (log intensity, higher = more binding, comparable within an allelic series)"
same,binding signal,SIX6 [9],"9.13 upbm affinity estimate (log intensity, higher = more binding, comparable within an allelic series)"
same,binding signal,SIX6 [10],"9.19 upbm affinity estimate (log intensity, higher = more binding, comparable within an allelic series)"
same,binding signal,SIX6 [11],"8.99 upbm affinity estimate (log intensity, higher = more binding, comparable within an allelic series)"
same,binding signal,SIX6 [12],"8.98 upbm affinity estimate (log intensity, higher = more binding, comparable within an allelic series)"
AGAGCGCG,binding signal,CRX [1],"8.2 upbm affinity estimate (log intensity, higher = more binding, comparable within an allelic series)"
same,binding signal,CRX [2],"8.22 upbm affinity estimate (log intensity, higher = more binding, comparable within an allelic series)"
same,binding signal,CRX [3],"8.22 upbm affinity estimate (log intensity, higher = more binding, comparable within an allelic series)"
GCCAGACC,binding signal,SIX6 [6],"9.01 upbm affinity estimate (log intensity, higher = more binding, comparable within an allelic series)"
same,binding signal,SIX6 [7],"8.91 upbm affinity estimate (log intensity, higher = more binding, comparable within an allelic series)"
same,binding signal,SIX6 [8],"9.01 upbm affinity estimate (log intensity, higher = more binding, comparable within an allelic series)"
same,binding signal,SIX6 [9],"9.08 upbm affinity estimate (log intensity, higher = more binding, comparable within an allelic series)"
same,binding signal,SIX6 [10],"9.06 upbm affinity estimate (log intensity, higher = more binding, comparable within an allelic series)"
same,binding signal,SIX6 [11],"8.94 upbm affinity estimate (log intensity, higher = more binding, comparable within an allelic series)"
same,binding signal,SIX6 [12],"8.93 upbm affinity estimate (log intensity, higher = more binding, comparable within an allelic series)"
GCCAGCCC,binding signal,SIX6 [6],"8.95 upbm affinity estimate (log intensity, higher = more binding, comparable within an allelic series)"
same,binding signal,SIX6 [7],"8.85 upbm affinity estimate (log intensity, higher = more binding, comparable within an allelic series)"
same,binding signal,SIX6 [8],"9.06 upbm affinity estimate (log intensity, higher = more binding, comparable within an allelic series)"
same,binding signal,SIX6 [9],"9.06 upbm affinity estimate (log intensity, higher = more binding, comparable within an allelic series)"
same,binding signal,SIX6 [10],"9.07 upbm affinity estimate (log intensity, higher = more binding, comparable within an allelic series)"
same,binding signal,SIX6 [11],"8.96 upbm affinity estimate (log intensity, higher = more binding, comparable within an allelic series)"
same,binding signal,SIX6 [12],"9.01 upbm affinity estimate (log intensity, higher = more binding, comparable within an allelic series)"
ACAATTAT,binding signal,HOXB9 [13],"9.96 upbm affinity estimate (log intensity, higher = more binding, comparable within an allelic series)"
ATAATTGC,binding signal,HOXB9 [13],"10.2 upbm affinity estimate (log intensity, higher = more binding, comparable within an allelic series)"
same,binding signal,HOXB9 [14],"11.7 upbm affinity estimate (log intensity, higher = more binding, comparable within an allelic series)"
same,binding signal,HOXB9 [15],"11.5 upbm affinity estimate (log intensity, higher = more binding, comparable within an allelic series)"
ACGCTGCG,binding signal,NKX2-4,"9.63 upbm affinity estimate (log intensity, higher = more binding, comparable within an allelic series)"
GCGAGCGC,binding signal,HOXB9 [13],"8.46 upbm affinity estimate (log intensity, higher = more binding, comparable within an allelic series)"
same,binding signal,HOXB9 [14],"8.32 upbm affinity estimate (log intensity, higher = more binding, comparable within an allelic series)"
same,binding signal,HOXB9 [15],"8.42 upbm affinity estimate (log intensity, higher = more binding, comparable within an allelic series)"
GCCGGTCC,binding signal,CRX [1],"8.03 upbm affinity estimate (log intensity, higher = more binding, comparable within an allelic series)"
same,binding signal,CRX [2],"8.04 upbm affinity estimate (log intensity, higher = more binding, comparable within an allelic series)"
same,binding signal,CRX [3],"8.24 upbm affinity estimate (log intensity, higher = more binding, comparable within an allelic series)"
